Here are results for 24 compounds from PubChem BioAssay AID1572 (National Center for Advancing Translational Sciences (NCATS), 2009).

Results filed as inconclusive are left out. Active and inactive are the calls of the source. Calls come from the whole dose curve; as a rule, active = well fitted curve in either direction with a large enough effect; inconclusive = small, poorly fitted or top-dose-only effect; inactive = flat fitted curve, though single readings scatter.

This assay can be described thus: Total Fluorescence Confirmation Counterscreen for Inhibitors of the Interaction of Thyroid Hormone Receptor and Steroid Receptor Coregulator 2. Particulars: Texas Red total fluorescence, TRbeta/SRC2 FP artifact counterscreen; series mostly up to 92.2 µM; total fluorescence change, both ways: at the top concentration. An outline of the steps: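 Flags fluorescent or light-absorbing compounds: after 5 hr at ambient temperature, 0.6 uM TRbeta LBD plus 20 nM SRC2 Texas Red (1uM T3, 5% DMSO) read at 555/632 nm; TF = S + 2P from parallel and perpendicular channels.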
On the technique in general: Counterscreens check selectivity or assay interference.
With `CCCCCCN=CC1=C(O)CC(C)(C)CC1=O`, the “total fluorescence change, both ways” value was 3.03% (inactive).
To `Cn1cc[nH]c1=S` belongs -0.484% (inactive); to `CN(CCO)c1nc(N)c2c(N)nc3c(c2c1C#N)CC(=O)N3C1CCCC1`, -1.92% (inactive).
To `CCOc1ccc(NC(=O)C(c2ccccn2)N(C(=O)CCl)c2ccc(F)cc2)cc1` (centres undefined) belongs 1.73% (inactive); to `CC(=O)NC1N=C(C)N(c2ccccc2)C1=O` (centres undefined), 9.72% (inactive).
To `CCOC(=O)C(NC(=O)Nc1ccc(O)cc1)(c1ccccc1)C(F)(F)F` (centres undefined) belongs 6.83% (inactive); to `CC1=NN(c2ccc(F)cc2)C(=O)C1C(c1cccc(O)c1)c1c(C)[nH]n(-c2ccc(F)cc2)c1=O` (centres undefined), -16.4% (inactive).
On to `CCC(NC(=O)Nc1ccc(O)cc1)(C(F)(F)F)C(F)(F)F`, for which the “total fluorescence change, both ways” value is 8.48% (inactive).
With `CCN(CC)S(=O)(=O)c1cccc(N=NC2=C(O)CCCC2=O)c1` the figure was 6.08% (inactive); with `CN1c2ccccc2C(C)(C)C12C=Nc1c(ccc3ccccc13)O2` (centres undefined), 3.13% (inactive); with `CCN(C(=O)C1CCCN(c2ncnc3onc(-c4ccc(F)cc4)c23)C1)c1ccccc1` (centres undefined), 5.18% [at 184 µM] (inactive).
To `Cc1cc2ccccc2n1CCNC(=O)C(C)Oc1ccccc1` (centres undefined) belongs 6.98% (inactive); to `CC1(C)CC(=O)C(N=Nc2cccc(S(=O)(=O)N3CCOCC3)c2)=C(O)C1`, -1.25% (inactive); to `O=C(Nc1nc2ccc(Cl)cc2s1)c1ccc(N2CCCCC2)c([N+](=O)[O-])c1`, 2.3% (inactive).
With `CCC(C)NC(=O)COC(=O)c1csc2c1CCCC2` (centres undefined) the figure was 8.07% (inactive); with `Cc1cc2c(NC(=O)Nc3ccccc3)cccc2nn1`, 7.45% (inactive); with `O=c1[nH]c(Nc2ccc(F)cc2)cc2ccccc12`, 3.63% (inactive).
As for `O=C(/C=C/c1ccco1)NC(=S)Nc1cc(C(F)(F)F)ccc1N1CCOCC1`, the “total fluorescence change, both ways” value was 11% (inactive).
To `COc1cc(NC(C)CCCN)c2ncccc2c1` (centres undefined) belongs 2.44% [at 184 µM] (inactive).
With `C=CCNC(=O)/C(C#N)=C/c1c(C)nn(-c2ccc(Cl)cc2)c1Cl` the figure was 4.25% (inactive); with `Cc1ccc2c(CC(=O)Nc3c(C(=O)c4ccc(F)cc4)oc4ccccc34)coc2c1C`, 4.74% [at 184 µM] (inactive).
Take `O=C(O)/C=C/C(=O)Nc1ccc(OC(F)(F)F)cc1Br`: the “total fluorescence change, both ways” value was 10.6% (inactive).
With `C/C(=C\C(=O)c1ccccc1)Nc1ccc(O)cc1` the figure was 0.528% (inactive); with `Cn1c(-c2ccc(=O)[nH]c2)nc2ccccc21`, 5.74% (inactive).
